This passage reports Potency, outcome and activity, negative = inhibition results from PubChem BioAssay (NCATS).

Records with an inconclusive call do not appear. Values without a mark were called inactive. Activity calls are given as the source filed them. Calls come from the whole dose curve; as a rule, active = well fitted curve in the direction sought with a large enough effect; inconclusive = small, poorly fitted or top-dose-only effect, or another doubt; inactive = no such curve, though single readings can be large; an effect the other way counts as inactive or inconclusive.

Assay [1] has as its target Metallo-beta-lactamase type 2 (Klebsiella pneumoniae) (UniProt C7C422). Nature of the assay: qHTS to identify inhibitors of the New Delhi Metallo-beta-lactamase (NDM): assay validation screen against the NCATS LOPAC Collection (AID 1794843).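 Note: nitrocefin turnover by NDM-1 measured as 485 nm absorbance at plateau; % is set by controls: 0 for no effect and ±100 for the full control effect.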 The essentials:
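NDM-1 at 2 nM final in 50 mM HEPES pH 7.0, 1 uM ZnSO4, 0.01% Tween20, preincubated with LOPAC compounds pinned in DMSO; 50 uM nitrocefin (stock) added. Hydrolysis read as absorbance at 485 nm in the plateau phase.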
(qHTS replaces the single test concentration by a dilution series.)

For assay [2], the target named is Phospholipid hydroperoxide glutathione peroxidase GPX4 (Homo sapiens) (UniProt P36969). Nature of the assay: Primary qHTS Assay for Inhibitors of Recombinant Selenoprotein Glutathione Peroxidase 4 (GPX4) (AID 1845192). Note: nearly all actives have a fitted effect of over 65% in size. To be noted: outcome: dose series up to 50 µM unless noted. A digest of the protocol:
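NADPH consumption, followed by fluorescence at 340/450 nm between 0 and 15 min, reports GPX4 activity via coupled glutathione reductase (100 nM). Enzyme 200 nM was pre-exposed to compound 30 min; 0.5 mM cumene hydroperoxide and 1 mM GSH served as substrates.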

A short description of assay [3]: qHTS profiling for inhibitors of Plasmodium falciparum proliferation (AID 504749).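 For activity, negative = inhibition: 0% = DMSO vehicle and full inhibition = artemisinin control.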 Note: nearly all actives have a fitted effect of over 60% in size. Note: potency is the fitted concentration of half-maximal effect. To be noted: P. falciparum in erythrocytes, SYBR Green DNA, 72 h. A digest of the protocol:
(§1)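 Infected RBCs, 0.3% parasitemia/2.5% Hct final; cpd 72 h, 37 C, 5% CO2; lysis buffer with saponin/triton/SYBR Green I, o/n RT dark; FI 485/535; norm. to artemisinin (0.29 uM) and DMSO.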

Another assay relates to ATS189. The description is as above. The settings on record: P. falciparum in erythrocytes, SYBR Green DNA, 72 h; series mostly up to 28.7 µM. The essentials: as §1
The test system of the next assay is CP185. Described as above. The settings on record: P. falciparum in erythrocytes, SYBR Green DNA, 72 h; series mostly up to 28.7 µM. The essentials:
as §1

The test system of a further assay is CP191. The description is as above. To be noted: P. falciparum in erythrocytes, SYBR Green DNA, 72 h; series mostly up to 28.7 µM. The essentials:
as §1

For another assay, the system named is CP192. Described as above. The settings on record: P. falciparum in erythrocytes, SYBR Green DNA, 72 h; series mostly up to 28.7 µM. The essentials: as §1
A further assay deals with CP194. Described as above. To be noted: P. falciparum in erythrocytes, SYBR Green DNA, 72 h; series mostly up to 28.7 µM. The essentials:
as §1

For a further assay, the system named is 3D7. The description is as above. To be noted: P. falciparum in erythrocytes, SYBR Green DNA, 72 h; series mostly up to 28.7 µM. The essentials:
as §1

The test system of the next assay is 7G8. The assay is described as above. The settings on record: P. falciparum in erythrocytes, SYBR Green DNA, 72 h; series mostly up to 28.7 µM. A digest of the protocol: as §1
A further assay has as its system AA1029. The assay is described as above. The settings on record: P. falciparum in erythrocytes, SYBR Green DNA, 72 h; series mostly up to 28.7 µM. A digest of the protocol:
as §1

Another assay has as its system AS120. The assay is described as above. The settings on record: P. falciparum in erythrocytes, SYBR Green DNA, 72 h; series mostly up to 28.7 µM. A digest of the protocol: as §1
The next assay has as its system C2A. The description is as above. The settings on record: P. falciparum in erythrocytes, SYBR Green DNA, 72 h; series mostly up to 28.7 µM. A digest of the protocol: as §1
For a further assay, the system named is ATS95. Described as above. The settings on record: P. falciparum in erythrocytes, SYBR Green DNA, 72 h; series mostly up to 28.7 µM. A digest of the protocol: as §1
In assay [4] the target is Glutathione peroxidase 1 (Homo sapiens) (UniProt P07203). As to the kind of experiment: Primary qHTS Assay for Inhibitors of Recombinant Selenoprotein Glutathione Peroxidase 1 (GPX1) (AID 1845191). For activity, negative = inhibition: % is set by controls: 0 for no effect and ±100 for the full control effect. Note: nearly all actives have a fitted effect of over 65% in size. The essentials: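 10 nM GPX1 + cpd, 30 min RT; start w/ 1 mM GSH, 0.5 mM cumene hydroperoxide, 0.5 mM NADPH, 100 nM GR, 0.01% BSA; buffer 50 mM Tris-HCl pH 7.5, 2 mM EDTA, 150 mM NaCl; Fl 340/450, 0 & 15 min.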

The mark [5] stands for this setting: at 28.7 µM (top of the series), parasite line A.
Setting [6] is: at 28.7 µM (top of the series), parasite line B.

Metallo-beta-lactamase type 2 (Klebsiella pneumoniae), sequence (C7C422 whole entry, looked up): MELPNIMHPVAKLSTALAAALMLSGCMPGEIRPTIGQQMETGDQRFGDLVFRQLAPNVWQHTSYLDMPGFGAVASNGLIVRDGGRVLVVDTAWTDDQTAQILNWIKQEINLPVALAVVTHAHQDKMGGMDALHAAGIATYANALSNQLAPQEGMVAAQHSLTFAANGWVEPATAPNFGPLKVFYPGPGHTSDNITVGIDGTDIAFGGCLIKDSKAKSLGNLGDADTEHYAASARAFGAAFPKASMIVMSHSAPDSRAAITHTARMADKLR
Phospholipid hydroperoxide glutathione peroxidase GPX4 (Homo sapiens), sequence (P36969 whole entry, looked up): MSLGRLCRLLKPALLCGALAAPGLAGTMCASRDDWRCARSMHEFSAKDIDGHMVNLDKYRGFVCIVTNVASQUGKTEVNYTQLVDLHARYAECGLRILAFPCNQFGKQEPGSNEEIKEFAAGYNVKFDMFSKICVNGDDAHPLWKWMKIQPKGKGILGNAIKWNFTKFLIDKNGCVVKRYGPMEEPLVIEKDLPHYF
Glutathione peroxidase 1 (Homo sapiens), sequence (P07203 whole entry, looked up): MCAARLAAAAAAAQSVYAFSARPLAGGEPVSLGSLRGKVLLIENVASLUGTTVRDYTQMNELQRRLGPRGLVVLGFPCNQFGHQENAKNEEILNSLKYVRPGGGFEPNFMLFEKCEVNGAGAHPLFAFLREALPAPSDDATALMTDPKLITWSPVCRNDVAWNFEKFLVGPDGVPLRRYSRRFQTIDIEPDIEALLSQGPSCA

On to `CCCCCCCC/C=C\CCCCCCCC(=O)NCc1ccc(O)c(OC)c1`, for which the Potency entry (in assay [1]; in the assay with CP192; in the assay with CP194) was “inactive” in each case. For the same compound, in assay [2], the outcome was inactive. Besides, the Potency in assay [3] (parasite line A) was 7.08 µM (active); in the assay with ATS189, 8.91 µM (active); in the assay with CP185 it was 11.2 µM (active); in the assay with CP191 it was 12.6 µM (active).

Turning to `C=CCc1ccccc1OCC(O)CNC(C)C` (centres undefined), the Potency entry (in assay [1]; in the assay with 3D7; in the assay on C2A) was “inactive” throughout. The activity, negative = inhibition in assay [3] (setting [5]) is -5.93%. For the same compound, the Potency with 7G8 was 8.91 µM (active); in the assay on AA1029 it was 10 µM (active); in the assay on AS120, 4.47 µM (active); in the assay on CP194, 15.1 µM (active).

With `CC1=C(C)C(=O)C(CCCCC#CCCCC#CCO)=C(C)C1=O`, the Potency result in [1] is “inactive”. The Potency in assay [3] (parasite line A) is 11.2 µM (active); with 3D7, 12.6 µM (active); in the assay with 7G8 it was 2.51 µM (active); in the assay on AS120, 6.31 µM (active); in the assay on C2A, 10 µM (active); in the assay with CP194, 19 µM (active).

Take `Cc1nc2sccn2c(=O)c1CCN1CCC(=C(c2ccc(F)cc2)c2ccc(F)cc2)CC1`: the Potency result (in [1]; in the assay on CP192) was “inactive” throughout. Also, in assay [2], the outcome was inactive. Besides, the Potency is 10 µM (active) in the assay with 7G8 and 11.2 µM (active) in the assay with AS120.

Take `OCCN1CCN(CC/C=C2/c3ccccc3Sc3ccc(C(F)(F)F)cc32)CC1`: the Potency entry in assay [1] is “inactive”. In addition, in assay [2], the result was inactive. The Potency in assay [3] (parasite line A) is 8.91 µM (active); in assay [3] (parasite line B), 11.2 µM (active); with 3D7, 12.6 µM (active); in the assay with 7G8, 3.16 µM (active); in the assay on AA1029, 8.91 µM (active); in the assay with AS120, 11.2 µM (active). Besides, the Potency is 7.94 µM (active) in the assay with ATS189, 5.01 µM (active) in the assay with CP191, 9.53 µM (active) in the assay on CP192 and 7.57 µM (active) in the assay with CP194.

Turning to `NC(Cc1ccc(Cl)cc1)C(=O)O` (centres undefined), the Potency result (in assay [1]; with 3D7; with AA1029; with AS120; in the assay on ATS189; with ATS95) was “inactive” throughout. Moreover, the Potency result in the assay on C2A, with CP185, with CP191, in the assay with CP192 and in the assay on CP194 was “inactive” throughout. In addition, in [2], the outcome was inactive. Besides, the activity, negative = inhibition in assay [3] (setting [5]) is 17.3%; in assay [3] (setting [6]), 7.34%.

Consider `CCN(Cc1ccncc1)C(=O)C(CO)c1ccccc1` (centres undefined), for which the Potency entry (in [1]; in the assay with 3D7; in the assay on 7G8; in the assay on AA1029; in the assay on AS120; in the assay with ATS189) was “inactive” each time. Further, the Potency result with ATS95, in the assay with C2A, in the assay with CP185, with CP191, with CP192 and in the assay on CP194 was “inactive” in each case. Further, the activity, negative = inhibition in assay [3] (setting [5]) was 3.05%; in assay [3] (setting [6]), -7.78%.

With `c1ccc2c(c1)CCCC2C1=NCCN1` (centres undefined), in assay [4], the Potency result was “inactive”.

For the compound `C[C@H](CS)C(=O)N1CCC[C@H]1C(=O)O`, in [2], the result was inactive. Also, the activity, negative = inhibition in assay [3] (setting [5]) is -25.9%; in [3] (setting [6]), 10.2%. Further, the Potency entry in the assay with 3D7, in the assay on 7G8, with AA1029, in the assay on AS120, in the assay on ATS189 and in the assay on ATS95 was “inactive” each time. The Potency entry with C2A, in the assay on CP185, with CP191 and with CP194 was “inactive” each time.

For `O=C(O)CCCCCCCC(=O)O`, the Potency result (in [1]; in the assay on 3D7; in the assay with 7G8; in the assay with AA1029; in the assay on AS120; in the assay on ATS189) was “inactive” in each case. Further, the Potency result in the assay with ATS95, with C2A, with CP185, with CP191, with CP192 and in the assay on CP194 was “inactive” in each case. Further, the outcome in assay [2] was inactive. Moreover, the activity, negative = inhibition in assay [3] (setting [5]) was 9.73%; in assay [3] (setting [6]), 11.2%.

In the case of `CN(C)C(=O)Oc1cccc([N+](C)(C)C)c1`, the Potency entry (in [1]; in the assay with 3D7; in the assay with 7G8; with AA1029; with AS120; with ATS189) was “inactive” in each case. In addition, the Potency entry in the assay with ATS95, in the assay with C2A, in the assay with CP185, in the assay on CP191, with CP192 and in the assay with CP194 was “inactive” each time. Also, the activity, negative = inhibition was 4.77% in [3] (setting [5]) and -6.35% in assay [3] (setting [6]).

Consider `CN(C)CCCN1c2ccccc2Sc2ccccc21`, for which the Potency entry (in assay [1]; with 3D7; in the assay with CP191; in the assay on CP192) was “inactive” each time. Moreover, the result in [2] was inactive. Further, the activity, negative = inhibition in assay [3] (at 12.8 µM (top of the series), parasite line A) is 8.14%; in assay [3] (at 12.8 µM (top of the series), parasite line B), 20.7%. In addition, the Potency in the assay on 7G8 and in the assay with AA1029 was 3.16 µM (active) in each case.

Take `O=C(O)CP(=O)(O)O`: in [2], the outcome was inactive. Moreover, the activity, negative = inhibition in assay [3] (setting [5]) was 3.45%; in [3] (setting [6]), -17.2%. Besides, the Potency result in the assay with 3D7, with 7G8, in the assay on AA1029, with AS120, in the assay on ATS189 and with ATS95 was “inactive” each time. The Potency result in the assay with C2A, with CP185, with CP191, in the assay on CP192 and in the assay with CP194 was “inactive” throughout.
